Shown are actives, neighbours in structure and some others; about 2.2% of the full set was active somewhere.
BaF3 tox – parental Ba/F3 cell viability inhibition, counter-screen for JAK2V617F inhibitor project, murine pro-B, CellTiter-Glo luminescence; CellTiter-Glo ATP luminescence; AID 1486, 2009; actives 1.1% (n = 220,000); inhibition, % at 5.6 µM;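 active = inhibition above a per-campaign cutoff, the mean inhibition of all tested compounds plus 3 SD, cut at about 27% in these data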
Ba/F3 V617F tox – reduced viability of JAK2V617F-dependent Ba/F3 cells, primary screen, JAK2V617F inhibitor project, cell-based, Ba/F3 EpoR-JAK2V617F, luminescence; AID 1446, 2008; actives 1.1% (n = 220,000); ATP luminescence; inhibition, % at 5.6 µM;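 active = inhibition above the campaign mean plus 3 SD over all tested compounds, cut at about 24% in these data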;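 also: cytokine-independent growth of Ba/F3 cells driven by EpoR plus mutant JAK2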
IEC-6 tox – cytotoxicity in IEC-6 intestinal epithelial cells, primary screen, cytotoxicity control for KLF5 inhibitor project, cell-based, luminescence | inhibition, % at 5 µM | actives 0.78% (n = 290,000) | IEC-6 cytotoxicity, luminescence viability; in the data active = inhibition above about 22%
aSyn UTR inh – MLPCN primary screen, SNCA 5' untranslated region; inhibition, % (tested at 7.5 µM); actives 0.82% (n = 300,000); alpha-synuclein 5'UTR reporter, inhibitor activity; in the data active = inhibition above about 60%; inconclusive = no clear call, values can overlap the other calls;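 also: H4 neuroglioblastoma cells stably carrying SNCA 5'UTR luciferase fusion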
APP 5UTR inh – inhibitors of APP translation via 5'UTR reporter, primary screen, APP 5'UTR luciferase, SH-SY5Y cells. SH-SY5Y APP 5'UTR-luciferase reporter, luminescence. inhibition, % at 2 µM. actives 0.82% (n = 190,000). AID 1285, 2008;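 active = inhibition above a set limit, derived from the sample mean plus 3 SD, cut at about 45% in these data; inconclusive = one replicate passes the limit while the other fails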
KLF5 inh – KLF5 expression inhibitors, primary screen, DLD-1 cells, luminescence. DLD-1 KLF5 promoter-luciferase reporter. inhibition, % at 5 µM. actives 0.23% (n = 290,000). AID 1700, 2009;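 active = inhibition above a per-plate limit of that plate's mean compound inhibition plus 3 SD, cut at about 60% in these data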;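 also: higher means less KLF5 promoter-driven luciferase light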
Numbers stand for hits; - = inactive; ? = inconclusive; . = no result shown.

SMILES	BaF3 tox	Ba/F3 V617F tox	IEC-6 tox	aSyn UTR inh	APP 5UTR inh	KLF5 inh
CC(C(=O)Nc1ccc(N2CCOCC2)cc1)N1C(=O)c2ccccc2C1=O (stereo unspecified)	-	-	-	-	-	-
Cc1nn(CC(=O)Nc2ccc(Cl)cn2)c(C)c1[N+](=O)[O-]	43.4	-	-	-	-	-
O=C1NC(=Nc2ccc(F)cc2)CS1	-	-	-	-	-	-
CC(=O)NC1=NN(C(C)=O)C2(S1)C(=O)N(CC(C)C)c1ccc(C)cc12 (stereo unspecified)	-	-	-	-	.	-
Cc1ccc(N(CC(=O)NCc2ccco2)C(=O)CCC(=O)Nc2ccccn2)c(C)c1	.	.	-	-	.	-
COc1cc2nc(=S)n3[nH]c(COc4ccccc4C)nc3c2cc1OC	-	-	-	-	-	-
COc1ccc(CCNc2ncnc3c2oc2ccccc23)cc1OC	62	51	-	-	-	-
CCOC(=O)N1CCN(C(=O)c2cn(CC)c3cc(N4CCN(C)CC4)c(F)cc3c2=O)CC1	78.6	-	-	-	-	-
COc1cc2c(cc1OC)C(c1ccccc1N)=NCC2	47.4	38.5	-	-	.	-
CC(/C=N/NC(=O)c1cc(-c2ccc(Cl)cc2)nc2ccccc12)=C\c1ccco1	-	-	-	85	-	-
CN(C)CC(CCC(CN(C)C)C(=O)c1ccccc1)C(=O)c1ccccc1 (stereo unspecified)	104.3	99.0	99.9	-	.	90.8
COc1ccc(/C=N/NC(=O)c2ccn[nH]2)cc1COc1ccc([N+](=O)[O-])c(C)c1	-	-	-	-	.	-
CCn1c(=O)c2c(nc3n2CC(C)CN3CCc2ccccc2)n(C)c1=O (stereo unspecified)	-	-	-	-	-	-
Cc1cccc2nc(COc3ccc(-c4ccccc4)cc3)cn12	38	44	-	-	-	-
COc1cc(/C=N/NC(=O)CSc2cc(C)c(Br)cc2C)ccc1O	-	-	-	-	-	-
Cc1ccc(-c2nnn(C/C(N)=N/O)n2)cc1	-	-	-	-	-	-
Cc1oc2c(cc(NS(=O)(=O)c3ccc(F)cc3)c3ccccc32)c1C(=O)O	.	.	-	-	.	-
Cc1ccc(C(=O)NCCc2cccs2)cc1	-	-	-	73.2	-	-
CCC(=O)OCCNc1cc(Sc2nccn2C)c2nonc2c1[N+](=O)[O-]	-	-	-	-	60	-
CCOc1ccc(Oc2ccccc2NC(=O)CN2C(=O)NC3(CCCC3)C2=O)cc1	.	.	.	-	.	.
COc1ccc(CNC(=O)c2c(C)oc3c2C(=O)c2ccccc2C3=O)cc1	-	-	-	103	-	-
O=C(c1nnsc1S(=O)c1ccc(Cl)cc1)N1CCOCC1 (stereo unspecified)	40	90	-	-	48	-
C[C@@H](O)[C@H]1C(=O)N2C(C(=O)O)=C(S[C@@H]3CN[C@H](C(=O)N(C)C)C3)[C@H](C)[C@H]12	.	.	.	-	.	.
N=c1c2c(n(Cc3ccc(Br)cc3)c3c1CCC3)CCCC2	75.1	100.2	-	?	-	-
COc1cc(NC(=O)CSc2cc(C)c3cc(C)cc(C)c3n2)c(C(=O)O)cc1OC	-	-	-	-	.	-
SMILES	BaF3 tox	Ba/F3 V617F tox	IEC-6 tox	aSyn UTR inh	APP 5UTR inh	KLF5 inh
CCN(CC)CCOC(=O)C(Cc1ccco1)Cc1cccc2ccccc12 (stereo unspecified)	.	.	.	104	.	.
Cc1ccccc1OCC(=O)Nc1ccccc1-c1ccccc1	.	.	.	-	.	.
O=C(Oc1nsnc1N1CCOCC1)c1ccccc1	-	-	-	-	53.3	-
CC1=CC(C)(C)Nc2ccc(OC(=O)C(C)N3C(=O)c4ccccc4C3=O)cc21 (stereo unspecified)	80	-	-	-	-	-
Cc1ccc(C(=O)Nc2cccc(C(F)(F)F)c2)cc1Nc1cncnc1	.	.	-	-	.	-
Cc1ccc2nc(-c3ccc(NC(=O)CCS(=O)(=O)c4ccccc4)cc3)sc2c1	-	-	-	62	-	-
COc1ccc(S(=O)(=O)Nc2c(C(=O)O)[nH]c3ccc(OC)cc23)cc1	.	.	-	-	.	-
O=[N+]([O-])c1cc(Oc2cccnc2)cc([N+](=O)[O-])c1	-	-	-	-	-	-
OC(COC(c1ccccc1)c1ccccc1)CN1CCOCC1 (stereo unspecified)	81	-	-	-	-	-
COC(=O)c1cccc(Cn2c(Cl)c(/C=N/Nc3ccccc3C)sc2=O)c1	-	-	-	-	46	-
CCOc1ccc(NS(=O)(=O)c2ccc(C(=O)N3CCN(c4ncccn4)CC3)cc2)cc1	31.3	-	-	-	-	-
Oc1oc(-c2ccco2)nc1C=Nc1cccc(Cl)c1	-	-	-	-	-	-
Cc1ccc(Sc2ccc(NC(=O)CCl)cc2)cc1C	-	-	-	-	-	-
O=C(Oc1cccnc1)c1ccco1	-	-	-	-	45.7	-
CC(=O)C1=C(O)C(=O)N(Cc2ccccc2)C1c1ccc(Br)cc1 (stereo unspecified)	.	.	-	-	.	-
Cc1ccc2nc(Cl)c(/C=N/Nc3ccc(C(=O)O)cc3)cc2c1	-	-	-	-	.	-
CC(Oc1ccccc1)C(=O)NNC(=O)c1ccccn1 (stereo unspecified)	-	-	-	-	-	-
COC(=O)c1ccc2nc(-c3ccc4c(c3)OCO4)cn2c1	-	-	-	95	-	-
O=C(NCc1ccccc1)C(=O)Nc1cccc(C(=O)O)c1	-	-	-	74.1	.	-
CCCCn1c(N)c(N(CC(C)C)C(=O)CSc2nnc(-c3ccc(Cl)cc3)o2)c(=O)[nH]c1=O	.	.	.	-	.	.
Cc1cc(=O)n(-c2ccc(O)cc2)[nH]1	60.2	51.2	-	-	-	-
O=C(N/N=C/c1cc(Cl)ccc1O)C(=O)Nc1ccccc1OC(F)(F)C(F)F	-	-	-	.	60	-
CCOC(=O)c1[nH]c2c(c1C)C(=O)CC(c1ccc(OC)c(OC)c1)C2 (stereo unspecified)	-	-	-	-	-	-
COc1ccc(S(=O)(=O)NCCc2cn3nc(C)c(C)nc3n2)cc1F	.	.	-	-	.	-
C(#Cc1ccccc1)C[N+]1(CC#Cc2ccccc2)CCCC1	71.0	87.0	-	-	-	-
SMILES	BaF3 tox	Ba/F3 V617F tox	IEC-6 tox	aSyn UTR inh	APP 5UTR inh	KLF5 inh
CC(C)(C)c1ccc(Oc2ccc(N)cn2)cc1	-	-	-	87.0	.	-
C=C(C)Cn1c(=O)c2c(nc3n2CCCN3Cc2ccccc2)n(C)c1=O	.	.	-	-	.	-
CN(C(=O)CS(=O)(=O)c1cn(CC(=O)N2CCCC2)c2ccccc12)c1ccccc1	.	.	-	-	.	-
O=C(c1ccco1)N1CCN(Cc2ccccc2C(F)(F)F)CC1	-	-	-	.	-	-
C=CCn1c(C)cc(C2=NNC(=NC(C)(C)C)SC2)c1C	-	-	-	89.4	-	-
CC/C(=N/NC(=O)c1ccccc1O)c1c(C)[nH]n(-c2ccccc2)c1=O	.	.	.	-	.	.
